According to PubChem BioAssay AID1274 (Emory University Molecular Libraries Screening Center, 2008):
Out of some 220,000 compounds screened, about 1,100 (0.5%) were called active. This excerpt belongs to a sample that is enriched for actives. Unmarked numbers belong to inactive results.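 How the source made its calls: active means inhibition above about 30% (limit read from the data); inactive means the rest.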

The compounds below were run against Neutrophil cytosol factor 1 (Homo sapiens) (UniProt P14598) (assay: blockers of p47phox binding to p22phox – biochemical, uHTS, NADPH oxidase regulatory subunit, primary screen (AID 1274;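 further: 0% = p47phox with labelled peptide and 100% = labelled peptide alone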)). Conditions: p47phox/p22phox peptide binding, fluorescence polarization, 2 h; at 24.7 µM; stronger effect = higher value.
Neutrophil cytosol factor 1 (Homo sapiens), sequence (P14598 whole entry, looked up): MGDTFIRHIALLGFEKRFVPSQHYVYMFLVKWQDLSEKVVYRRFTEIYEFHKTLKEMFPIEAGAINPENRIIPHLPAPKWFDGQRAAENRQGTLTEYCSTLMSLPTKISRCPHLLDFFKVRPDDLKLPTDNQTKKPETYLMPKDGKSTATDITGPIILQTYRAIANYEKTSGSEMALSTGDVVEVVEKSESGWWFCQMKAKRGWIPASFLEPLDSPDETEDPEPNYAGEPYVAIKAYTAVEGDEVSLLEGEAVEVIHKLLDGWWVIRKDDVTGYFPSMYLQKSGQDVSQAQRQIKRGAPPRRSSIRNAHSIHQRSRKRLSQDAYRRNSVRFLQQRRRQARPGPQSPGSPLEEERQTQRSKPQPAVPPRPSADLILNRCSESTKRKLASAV

Compound	inhibition
O=C(Cc1ccccc1[N+](=O)[O-])N1CCN(Cc2ccc3c(c2)OCO3)CC1	-1.92%
O=C(COc1ccc2ccccc2c1)N1CCN(Cc2ccncc2)CC1	38.1% (active)
COc1ccccc1CN1CCN(C(=O)Cc2ccccc2)CC1	3.15%
COC(=O)N(c1ccc(OC)cc1)P1(=S)OCCC(C)O1 (stereo not given)	2.14%
COCc1cc(OC(=O)N(C)C)nc(-c2ccc(C)c(Cl)c2)n1	-3.02%
